Shown are actives, neighbours in structure and some others; about 3.7% of the full set was active somewhere.
FadD28 FP inh = blocks FadD28 binding to the bisubstrate probe. fluorescence polarization. inhibition, % at 12.5 µM. 0.22% of 360,000 active. AID 588549; in the data active = inhibition above about 8.5%, passing the limit was not always enough; inconclusive = no clear call, values can overlap the other calls
Rv3671c inh = inhibitors of M. tuberculosis serine protease Rv3671c; P9WHR9; 0.048% of 320,000 active; inhibition, % at 5.96 µM; in the data active = inhibition above about 38%;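 also: extracellular domain of Rv3671c used as enzyme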
GDH-TPI counter-1 = counter-screen for M. tuberculosis FBA inhibitors: GDH-TPI coupled enzymes. GDH-TPI coupled enzyme counterscreen, NADH absorbance. inhibition, % at 4.8 µM. 1.2% of 360,000 active; in the data active = inhibition above about 30%
UGM FP inh = inhibitors of M. tuberculosis UDP-galactopyranose mutase; P9WIQ1; purified UGM, fluorescence polarization probe displacement; inhibition, % at 10 µM; 0.06% of 320,000 active; AID 504406; in the data active = inhibition above about 10%, passing the limit was not always enough; inconclusive = no clear call, values can overlap the other calls
Mtb betalactam = beta-lactam sensitization of Mtb H37Rv; inhibition, % at 25 µM; 0.27% of 330,000 active; M. tuberculosis H37Rv growth with meropenem, percent inhibition; AID 434955; call rule not given here;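 also: growth measured after seven days incubation then overnight dye step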
FBA Mtb inh = inhibits M. tuberculosis FBA enzyme; purified M. tuberculosis FBA, fluorescence read-out; inhibition, % at 1 µM; 2.3% of 360,000 active; AID 588726
Target sequence (P9WQA3 whole entry, looked up): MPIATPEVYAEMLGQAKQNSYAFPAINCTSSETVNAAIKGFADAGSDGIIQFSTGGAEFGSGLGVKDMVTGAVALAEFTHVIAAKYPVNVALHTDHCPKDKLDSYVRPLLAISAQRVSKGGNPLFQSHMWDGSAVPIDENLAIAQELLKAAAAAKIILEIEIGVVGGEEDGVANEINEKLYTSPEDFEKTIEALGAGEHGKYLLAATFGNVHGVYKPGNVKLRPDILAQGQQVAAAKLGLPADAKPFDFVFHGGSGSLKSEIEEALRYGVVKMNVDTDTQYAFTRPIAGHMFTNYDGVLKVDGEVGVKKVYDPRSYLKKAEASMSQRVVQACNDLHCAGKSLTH
Mtb FBA confirm = Mtb FBA inhibition, confirmed | shares compounds with FBA Mtb inh | purified M. tuberculosis FBA, fluorescence read-out | inhibition, % at 1 µM | 78% of 5,600 active | AID 651616
GDH-TPI counter-2 = GDH-TPI inhibition counter-screen for FBA inhibitors; GDH-TPI coupled enzyme counterscreen, fluorescence; AID 652141; shares compounds with FBA Mtb inh; inhibition, % at 1 µM; 81% of 5,600 active; in the data active = inhibition above about 10%
Hits are given with their value; i = inactive; ? = inconclusive; nt = no result shown; + = active, no number. Rule as the data show it, unless noted: active = inhibition above about 27%; inactive = the rest.

SMILES | FadD28 FP inh | Rv3671c inh | GDH-TPI counter-1 | UGM FP inh | Mtb betalactam | FBA Mtb inh | Mtb FBA confirm | GDH-TPI counter-2
COCCCN(Cc1cc(OC)c(OC)c(OC)c1)C(=S)Nc1cccc(SC)c1 | i | nt | i | nt | nt | i | nt | nt
Cc1ccc(NC(=O)C2=CC=CN3CCS(=O)(=O)N=C23)cc1 | i | i | i | i | i | i | nt | nt
CCOC(=O)c1c(C)[nH]c(C(=O)OCc2nc3ccsc3c(=O)[nH]2)c1C | i | nt | i | nt | nt | i | nt | nt
N#C/C(=C(/O)c1cc2ccccc2o1)c1nc2ccccc2s1 | i | i | i | i | i | i | nt | nt
O=C(O)c1ccc2nc(-c3ccccc3)sc2c1 | i | i | i | i | i | i | nt | nt
CC[C@]12c3[nH]c4cc(-c5ccco5)ccc4c3CCN1C(=O)[C@@H](CC(=O)NCCCOC)C[C@@H]2C(=O)N1CCN(C(=O)C2CC2)CC1 | i | nt | i | nt | nt | i | nt | nt
C#CCOc1ccc2c3c(c(=O)oc2c1)CCCC3 | i | i | i | i | i | 46 | + | +
O=C1CC(C(=O)Nc2ccc(Cl)c(Cl)c2)S/C(=N\N=C\c2ccco2)N1 (stereo not drawn) | i | i | i | i | i | i | nt | nt
Cc1ccc(CN2CCC(Oc3cccc(C(=O)NCc4cccnc4)c3)CC2)o1 | i | i | i | i | i | i | nt | nt
CC(C)N1CCC1(C)C(=O)Nc1ccccc1OC(F)F (stereo not drawn) | i | nt | i | nt | nt | i | nt | nt
COc1ccc(-n2c(C)nnc2SCC(=O)NC2CC2)cc1 | i | i | i | i | i | 91.8 | 42.1 | 34.0
CCOC(=O)C1CCCC12Nc1cccc3cccc(c13)N2 (stereo not drawn) | i | nt | i | nt | nt | i | nt | nt
CCc1sc(C(=O)Nc2ccc(NC(C)=O)cc2)cc1C | i | i | i | i | i | 27 | i | i
Cc1ccc(S(=O)(=O)NC(C)(C)CN2CCCCC2)cc1 | i | i | i | i | i | i | nt | nt
Nc1nccnc1C(=O)OCc1nc2sc3c(c2c(=O)[nH]1)CCCC3 | i | i | i | i | i | 40 | + | +
Cc1cccc(NC(=O)c2ccco2)c1C | i | i | i | i | i | i | nt | nt
CN(C)CCCN(Cc1cc2cc3c(cc2[nH]c1=O)OCO3)C(=S)NCc1ccco1 | i | i | i | i | i | 27.3 | + | +
CC1(C(=O)NS(=O)(=O)c2ccc(Cl)s2)CCN1C(=O)Cc1ccc(-c2ccccc2)cc1 (stereo not drawn) | i | nt | i | nt | nt | i | nt | nt
Cc1c(OC(C)C(=O)NCc2cccnc2)ccc2c3c(c(=O)oc12)CCCC3 (stereo not drawn) | i | i | i | i | i | 61 | + | +
CCCCCCSc1cc(-c2nc3ccc(C)cn3c2NCc2ccccc2)ccc1OC | i | i | i | i | i | 28 | 188 | 136
Cc1cc(Oc2ccc(C(F)(F)F)cc2[N+](=O)[O-])c2c3c(c(=O)oc2c1)CCC3 | i | i | i | i | i | i | nt | nt
COc1cccc(/C=C/C(=O)OC(C)C(=O)Nc2c(C)n(C)n(-c3ccccc3)c2=O)c1 (stereo not drawn) | i | i | i | i | i | 28.7 | 122.4 | 101.2
Cc1ccc(C)c(N(C(=O)c2snc(C(N)=O)c2N)C(C(=O)NCC2CCCO2)c2ccc(C)o2)c1 (stereo not drawn) | i | i | i | i | i | 37 | 54 | 48
CC1Oc2ccccc2C=C1/C=N/NC(=O)c1ccccc1 (stereo not drawn) | i | i | i | i | i | i | nt | nt
CC1(C)Cc2c(C#N)c(N3CCOCC3)nc(Cc3ccccc3)c2CO1 | i | i | i | i | i | 35.3 | 64.8 | 51.9
SMILES | FadD28 FP inh | Rv3671c inh | GDH-TPI counter-1 | UGM FP inh | Mtb betalactam | FBA Mtb inh | Mtb FBA confirm | GDH-TPI counter-2
O=c1[nH]c2cc3c(cc2cc1CN(CCCO)C(=S)NCc1ccco1)OCO3 | i | i | i | i | i | i | nt | nt
Cc1ccc(S(=O)(=O)c2cc(Nc3ccccc3)ccc2O)cc1 | i | i | i | i | i | i | nt | nt
CCOC(=O)NN1C(=O)c2ccccc2NC1c1ccc(OC)c(OC)c1 (stereo not drawn) | i | i | i | i | i | 43 | i | i
Cc1nc2cc(C(=O)O)ccc2s1 | i | i | i | i | i | i | nt | nt
O=C(O)c1cc2ccc(O)cc2oc1=O | i | nt | i | nt | nt | nt | nt | nt
CCn1c(=O)c2cc(C(=O)NCCN3CCOCC3)sc2c2ccccc21 | i | i | i | i | i | 75 | 198 | 162
C[C@]12c3[nH]c4cc(-c5ccco5)ccc4c3CCN1C(=O)[C@@H](CC(=O)NCCN1CCOCC1)C[C@@H]2C(=O)N1CCCCC1 | i | nt | i | nt | nt | 35 | i | i
CCOC(=O)NN1C(=O)c2ccccc2NC1(C)C | i | i | i | i | i | 104 | 136 | 112
O=C(NCc1cccc(C(F)(F)F)c1)c1csc([C@@H]2C[C@H](O)[C@@H](CO)O2)n1 | i | nt | i | nt | nt | i | nt | nt
O=C(O)C(Oc1ccc2cc(-c3ccc(Cl)cc3)c(=O)oc2c1)c1ccccc1 (stereo not drawn) | i | nt | i | i | i | 104 | + | +
N#Cc1c(-c2cccs2)cc(-c2cccnc2)nc1N | i | i | i | i | i | 87.5 | 102.3 | 80.8
COC(=O)C(C)Oc1cc(C)cc2oc(=O)c3c(c12)CCCC3 (stereo not drawn) | i | i | i | i | i | 57.0 | 59.1 | 51.0
O=C(N/N=C/c1ccc(N2CCOCC2)cc1)C1COc2ccccc2O1 (stereo not drawn) | i | i | i | i | i | 38.2 | 43.6 | 41.5
COc1cc(/C=C/C(=O)O)ccc1O | i | i | i | i | i | i | nt | nt
O=C(O)/C=C\C(=O)Nc1ccccc1C(=O)NC1CCCCC1 | i | i | i | i | i | 52 | i | i
Cc1ccc(Cl)cc1NC(=O)CN1C(=O)COc2ccc(S(=O)(=O)N3CCOCC3)cc21 | i | i | i | i | i | i | nt | nt
N#Cc1c(-c2ccccc2)c(C#N)c2nc3ccccc3n2c1N | i | i | i | i | i | 83.0 | 91.4 | 67.1
COc1ccc(N2C(=O)c3ccccc3S2(=O)=O)cc1 | i | i | i | i | i | i | nt | nt
CCOCCCNC(=S)NCCCNc1nc2cc3c(cc2cc1C#N)OCO3 | i | i | i | i | i | 65 | 188 | 153
CCOc1ccc2nc(NCCCNS(=O)(=O)c3ccccc3)c(C#N)cc2c1 | i | i | i | i | i | 36.6 | 98.4 | 64.1
CCN(C(=O)COC(=O)c1nccnc1N)c1cccc2ccccc12 | i | i | i | i | i | 63 | 109 | 80
O=C(Cn1cc(COc2ccc(Cl)c(Cl)c2)nn1)NS(=O)(=O)c1ccccc1OC(F)(F)F | i | nt | i | nt | nt | i | nt | nt
Cc1csc(NC(=O)CSc2nc3nc(C)cc(C)n3n2)n1 | i | i | i | i | i | i | nt | nt
COc1cccc2cc(-c3n[nH]c(=S)n3C)oc12 | i | i | i | i | i | 42 | i | i
CCn1c2ccccc2c2cc(/C=N/n3cnnc3)ccc21 | i | i | 46 | i | i | 32 | 59 | 48
CCCc1cc(NCc2ccccn2)n2c(nc3ccccc32)c1C#N | i | i | i | i | i | 50 | 86 | 68
CCn1c(CN2CCC(C)CC2)nc2cc(S(=O)(=O)N3CCCCC3)ccc21 | i | nt | i | nt | nt | i | nt | nt

Screens (PubChem BioAssay)
